Results on 101 compounds are retold here after PubChem BioAssay AID777 (Sanford-Burnham Center for Chemical Genomics, 2007).

Molecules are shown by their SMILES. The whole screen tested about 96,000 compounds, of which about 19,000 (20%) were called active. Only a sample is shown. Unmarked numbers belong to inactive results.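 How the source made its calls: active means blocking of liver enzyme CYP2C9 beyond about 50% at 5 µM (limit read from the data); inactive means the rest.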

What is called inhibition is the relative decrease from the control value, in per cent.

The target of the assay is Cytochrome P450 2C9 (Homo sapiens) (UniProt P11712). The assay can be described thus: blockers of cytochrome P450 2C9 activity – biochemical, luminescence, ADME assay, primary screen (AID 777). The conditions noted are these: CYP2C9 Supersomes, luciferin-H conversion, at 5 µM, stronger effect = higher value.
Cytochrome P450 2C9 (Homo sapiens), sequence (P11712 whole entry, looked up): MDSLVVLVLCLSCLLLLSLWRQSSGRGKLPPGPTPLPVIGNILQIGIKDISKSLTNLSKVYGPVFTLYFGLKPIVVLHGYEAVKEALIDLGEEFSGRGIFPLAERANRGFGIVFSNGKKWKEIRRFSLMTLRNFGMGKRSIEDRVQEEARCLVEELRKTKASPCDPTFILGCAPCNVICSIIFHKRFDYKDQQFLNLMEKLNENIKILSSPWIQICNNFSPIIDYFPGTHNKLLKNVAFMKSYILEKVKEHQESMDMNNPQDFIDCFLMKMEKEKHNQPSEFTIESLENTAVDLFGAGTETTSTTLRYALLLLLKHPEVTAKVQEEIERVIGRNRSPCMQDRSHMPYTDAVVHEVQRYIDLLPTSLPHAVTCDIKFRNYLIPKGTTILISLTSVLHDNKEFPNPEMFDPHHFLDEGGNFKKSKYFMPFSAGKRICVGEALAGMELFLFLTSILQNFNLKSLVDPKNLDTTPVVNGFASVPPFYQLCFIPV
With `Cn1c(Cc2csc(N)n2)nnc1SC/C=C/c1ccccc1`, the inhibition was 27.1%.
As to `COc1ccc(C(=O)N(CCN2CCOCC2)CC(=O)NC2CCCC2)cc1OC`, the inhibition is -13.4%.
As to `Cn1c(=O)cc(SCC(=O)N2CCCC2)c2cc(Cl)ccc21`, the inhibition is 0.1%.
For `O=C(CC(NS(=O)(=O)c1ccc(Cl)cc1)c1ccco1)NC1CCCC1` (stereo unspecified), the inhibition is 18.5%.
Next, `c1ccc(CCn2nnnc2CN2CCN(C3CCCC3)CC2)cc1`: -1.3%; `Cc1ccc(-c2noc(-c3ccccc3C(=O)NCC3CCCO3)n2)cc1` (stereo unspecified): 70.8% (active); `Cn1cnc([N+](=O)[O-])c1Sc1ccccc1`: 8.6%.
With `CN(C)/C=C/C(=O)c1ccccc1F` the figure was 14.6%; with `O=S(=O)(O)CCN1CCOCC1`, 1.4%.
With `O=C(CN1C(=O)COc2ccccc21)NCCN1CCc2ccccc2C1` the figure was 25%; with `CCOC(=O)CN(Cc1ccc(OC)c(OC)c1)S(=O)(=O)c1ccc(OC)cc1`, 64% (active); with `FC(F)(F)c1cccc(NC(=S)Nc2cccc(Cl)c2)c1`, -83%.
Take `COCCn1c(=S)[nH]c2cc(C(=O)NCCc3ccc(OC)c(OC)c3)ccc2c1=O`: the inhibition is 55.7% (active).
Next, `CCCc1ccc(-c2csc(NC(=O)Cc3cccs3)n2)cc1`: 42.2%; `COc1ccc(NC(=O)NC2CC3CCCC(C2)N3Cc2ccccc2)cc1` (stereo unspecified): -6.4%.
For `CCCCCOC(=O)c1ccc(N2C(=O)C3C4C=CC(C4)C3C2=O)cc1` (stereo unspecified), the inhibition is 46.3%.
Next, `CCn1c(CNc2ccc(OC)cc2)nnc1SCC(=O)c1ccc(OC)cc1`: 25.4%; `N#Cc1cccc(CSc2nnc(CCCO)n2-c2ccccc2)c1`: 11.5%.
With `COC(=O)c1sc(=S)n(-c2ccc(Cl)cc2)c1C` the figure was 40.2%.
With `CCn1c(SCCC(C)C)nnc1-c1c[nH]c2ccccc12` the figure was 1.7%; with `COC(=O)C1=C(C)Nc2ncnn2C1c1cccnc1` (stereo unspecified), -19.5%.
For the compound `CN(Cc1ccccc1)Cc1ccccc1F`, the inhibition was -5%.
With `COc1cccc(OCCOc2cccc(/C=N/n3cnnc3)c2)c1` the figure was 40%; with `COc1ccc(-n2cnc3cc(NCc4ccco4)ccc32)cc1`, 32.8%; with `NC(=O)C1(N2CCCCC2)CCN(C2CC(=O)N(Cc3ccc(N4CCCC4=O)cc3)C2=O)CC1` (stereo unspecified), 50.1% (active).
As for `O=C(COc1ccccc1)N1CCc2ccccc2C1`, the inhibition is 39.9%.
Regarding `O=C(Nc1ccc(F)c(Cl)c1)C1CCN(S(=O)(=O)c2cccnc2)CC1`, the inhibition is 9.3%.
With `O=c1c2c(nc3nc[nH]n13)CCC2` the figure was -10.5%; with `Cn1c(=NC(=O)CSCC(=O)N2CCCCC2)sc2ccccc21`, -39.3%.
Next, `Cc1nnc(SCCCn2c(N3CCCCC3)nc3c2c(=O)[nH]c(=O)n3C)s1`: 59.5% (active).
Next, `O=C(Nc1cnccn1)c1cccnc1`: -0.8%; `COC(=O)C1C(=O)NCC1c1ccc(C)cc1` (stereo unspecified): 17.3%.
Turning to `Cc1ccsc1-c1nc(CSCC(=O)NCCN2CCCC2)c(C)o1`, the inhibition is 7.3%.
With `COc1ccc(Cl)cc1C(=O)NCc1cn(C)nc1C` the figure was 1.3%; with `CC(C)(C)n1nc2c(c1NC(=O)c1ccc(S(=O)(=O)N3CCCC3)cc1)CS(=O)C2` (stereo unspecified), 4.2%.
On to `O=C(Nc1ccc(Br)c2cccnc12)c1ccc(Cn2cc([N+](=O)[O-])cn2)o1`, for which the inhibition is -72.9%.
With `CCC(=O)NC(NCC1CCCO1)C(Cl)(Cl)Cl` (stereo unspecified) the figure was 15.6%; with `CCC(C)OC(=O)C(C)Oc1ccc(-c2ccccc2)cc1` (stereo unspecified), 79.9% (active); with `COC(=O)c1ccc2c(=O)n(CC3CCCO3)c(=S)[nH]c2c1` (stereo unspecified), 6.5%.
Next, `Brc1ccc(/C=N/N2CCN(C3c4ccccc4-c4ccccc43)CC2)s1`: 25.4%.
With `Brc1ccc(C2=CC(c3ccco3)n3ncnc3N2)cc1` (stereo unspecified) the figure was 3.2%; with `CN1CCN(S(=O)(=O)c2ccc(NC(=O)c3ccco3)cc2)CC1`, -13.5%; with `O=C(NCc1ccco1)c1cc2sccc2n1Cc1ccc(F)cc1`, 60.8% (active).
Take `CC(C)c1ccc(N2CC(C(=O)Nc3nccs3)CC2=O)cc1` (stereo unspecified): the inhibition is 78.1% (active).
With `O=C(O)C1C2C=CC(C2)C1C(=O)N1CCN(CCO)CC1` (stereo unspecified) the figure was 10.3%.
Next, `Cc1cccc(-n2c(O)c(C=Nc3ccccc3N)c(=O)[nH]c2=O)c1`: 0.2%; `COc1cc(C(=S)N2CCOCC2)cc(OC)c1OC(=O)c1cc([N+](=O)[O-])c(C)c([N+](=O)[O-])c1`: 5.7%.
Regarding `CCC(=O)Nc1cccc(NC(=O)CSc2nnnn2C2CCCC2)c1`, the inhibition is 16.4%.
Next, `CCc1ccc(CNC(=O)C2CC(=O)N(CCc3ccc(C)cc3)C2)cc1` (stereo unspecified): 54.1% (active); `O=C(CNC(=O)c1cc2c(s1)CCC2)Nc1ccccc1Br`: 30%; `Cc1cc(=O)cc(C)[nH]1`: -13.9%.
Take `Cn1c(=O)n(C)c2cc(C(=O)Nc3ccc4c(c3)OCO4)ccc21`: the inhibition is -11.4%.
Take `COC(CCN(C)C)(c1ccccc1)c1ccccc1`: the inhibition is -2.1%.
Next, `CN(C(=O)c1ccccn1)c1nnc(-c2ccccn2)s1`: 2.1%.
`C[C@H](NC(=O)OC(C)(C)C)c1nnc(SCC(N)=O)o1`: the inhibition was 30.9%.
With `Cc1ccccc1S(=O)(=O)Cc1ccc(C(=O)NCCN2CCCCC2C)o1` (stereo unspecified) the figure was 11.1%; with `O=C1C=C(c2ccc(Cl)cc2)C(=O)N1Nc1ccccc1`, 45.5%.
With `Cc1nn(-c2cc(Cl)ccc2N)c(=O)c2ccccc12` the figure was 2.2%.
Next, `CC(NC(=O)CSc1nc2c(cc1C#N)CN(C)CC2)c1ccccc1` (stereo unspecified): 74.5% (active).
Regarding `O=C(Nc1nnc(SCc2ccccc2)s1)c1ccco1`, the inhibition was 6.2%.
`Cc1cc(O)cc(O)c1C(=O)Cc1cnn(-c2ccccc2)c1`: the inhibition is 63.4% (active).
With `O=C(c1ccc(S(=O)(=O)N2CCOCC2)cc1)N1CCN(c2ccccc2)CC1` the figure was -4.5%; with `O=C(C1CCCO1)N1CCC(c2nc3ccccc3[nH]2)CC1` (stereo unspecified), -3.1%.
Next, `CCOC(=O)C1CCc2nc3ccccc3c(=O)n21` (stereo unspecified): 3.3%.
Regarding `Cc1ccc(NC(=O)c2ccc(CSc3ncnc4nc[nH]c34)cc2)c(C)c1`, the inhibition is -76.5%.
`S=C(NCc1cccs1)Nc1ccc(Cl)cc1`: the inhibition was 53% (active).
Next, `O=c1cc(CSc2ccc(Cl)cc2)nc(N2CCOCC2)[nH]1`: 8.5%; `COc1ccc(NC(=S)N2N=CCC2c2ccccc2)cc1` (stereo unspecified): 10.8%; `COc1cccc(OC)c1C(=O)Nc1nnc(C(C)C)s1`: 20.1%.
Next, `CCSc1nc(-c2ccc(OC)cc2)cc(-c2ccc(OC)cc2)c1C#N`: 75.3% (active).
Next, `CCn1cc(C(=O)NCC2CCCO2)c(=O)c2cc(S(=O)(=O)N3CCCCC3)ccc21` (stereo unspecified): 44%; `Cc1ccc(C(=O)NNC(=O)OC(C)(C)C)c(Cl)c1`: 1.9%.
Regarding `CC(C)OC(=O)CN1C(=O)c2ccccc2C1=O`, the inhibition was 4.9%.
Next, `FC(F)(F)COc1nc(N2CCCCC2)nc(N2CCNCC2)n1`: -4.2%.
Next, `CCN1CCN(c2c(Cl)cccc2NC(=O)c2ccc(Br)o2)CC1`: 64.7% (active).
Next, `CC(=O)Nc1ccc(S(=O)(=O)N2CCN(CCCOc3cc(C)ccc3C)CC2)cc1`: 83.6% (active); `COc1ccc(-c2nc(CS(=O)CC(=O)N3CCc4ccccc4C3)c(C)o2)cc1` (stereo unspecified): 40.4%; `Cc1csc(NC(=O)NC2(C(F)(F)F)Oc3ccccc3O2)n1`: -6.5%.
In the case of `CCOC(=O)c1ccc(NC(=O)Cn2nnc(-c3ccc(C)cc3)n2)cc1`, the inhibition is 32%.
Next, `COC(=O)CNC(=O)c1ccc2c(c1)S(=O)(=O)c1ccccc1C2=O`: -14.1%; `CC(C)NC(=O)CSc1nnc(COc2ccccc2Cl)o1`: -39.2%; `Cc1noc(NS(=O)(=O)c2ccc(N/C=C/C(=O)c3ccccc3)cc2)c1C`: 93.9% (active).
Turning to `O=c1c2c(nc3n1CCCCC3)sc1c(O)cccc12`, the inhibition was 70.6% (active).
Consider `Cc1occc1C(=O)Nc1nnc(-c2ccncc2)s1`, for which the inhibition was 90.1% (active).
Turning to `O=S(=O)(/C=C/c1ccccc1)NCCc1ccccn1`, the inhibition was -35.1%.
With `Cc1ccc(C(=O)CSc2nc3ccccc3c(=O)n2N)o1` the figure was 34.2%; with `COc1ccc(/C=C2\CCCC3C2=NN(C(=O)c2scnc2C)C3c2ccc(OC)cc2)cc1` (stereo unspecified), 83.4% (active); with `COc1ccccc1Nc1ncnc2c1oc1ccccc12`, 19.7%.
With `CCOC(=O)c1[nH]cnc1C(=O)NC1CCCCC1` the figure was 28.5%; with `O=C1C2(c3ccccc3)CN(CCCO)CC1(c1ccccc1)CN(CCCO)C2`, 7.8%.
Next, `CCCNC(=O)Nc1ccccc1C(=O)Nc1ccc(OC)cc1`: 44.3%.
In the case of `Cn1c(SCc2nc3ccccc3s2)nnc1-c1ccc2c(c1)OCO2`, the inhibition was 8.2%.
Next, `CCN(CC)c1ccc(C2C3CCCCC3(O)CCN2CC(=O)Nc2ccccc2)cc1` (stereo unspecified): 1.4%.
With `Cc1ccc(NC(=O)N2CCC(C(=O)NCc3ccc(F)cc3)CC2)cc1` the figure was 34%; with `O=C1c2oc3ccccc3c(=O)c2C(c2cccc(O)c2)N1c1ccccn1` (stereo unspecified), 4.2%; with `Cc1ccc(SCCN2C(=O)NC(C)(C)C2=O)cc1`, 68.6% (active).
On to `COc1ccc(CCNC(=O)CCCCn2c(=O)[nH]c3ccccc3c2=O)cc1OC`, for which the inhibition was 68.4% (active).
With `c1ccc(CSc2ncnc3c2sc2nc(N4CCOCC4)c4c(c23)CCCC4)cc1` the figure was 10.4%; with `O=C(C(Cc1ccccc1)n1cccc1)N1CCN(C2CCCCC2)CC1` (stereo unspecified), 94% (active); with `Cc1ccsc1C(C(=O)NC1CCCCC1)N(C(=O)Cc1cccs1)C1CC1` (stereo unspecified), 18.5%.
Next, `O=C(C1CCC1)N1CCc2cc(S(=O)(=O)NCc3cccnc3)ccc21`: 32.9%.
